We go through 35 molecules from PubChem BioAssay.

Each structure is given as a SMILES string.

This test deals with Calmodulin-1 (Homo sapiens) (UniProt P0DP23). The test can be described thus: small molecules binding Ca-loaded calmodulin-1 – biochemical, small-molecule microarray, Cy5-labelled CALM1, plus calcium, artefact control for SMM control-protein annotation, profiling panel (AID 1112).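 Further: score merges spot fluorescence with signal to noise from triplicate slides.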 Particulars: Cy5-CALM1 binding fluorescence, higher = more signal.
Consider `COCCOC(=O)N1C(=O)[C@@]2(c3cc(C#CCC(C(=O)OC)C(=O)OC)ccc31)[C@H](c1ccc(OCCO)cc1)N1[C@H](c3ccccc3)[C@H](c3ccccc3)OC(=O)[C@H]1[C@@H]2C(=O)N1CCCCCCC1`, for which the composite z-score is 1.53. The same measure for `Cc1ccc(S[C@]2(C(=O)NCC(F)(F)F)CC(=O)N(C3CCCCC3)[C@@H]2c2ccc(CO)cc2)cc1`: 0.27.

Consider `COCCOC(=O)N1C(=O)[C@@]2(c3ccccc31)[C@H](C(N)=O)[C@H]1C(=O)O[C@H](c3ccccc3)[C@H](c3ccccc3)N1[C@@H]2c1ccc(OCCO)cc1`, for which the composite z-score is -0.183.

For `C=CCC(OC(C)=O)[C@@H]1[C@@H](N(Cc2ccc(-c3cccc(C(F)(F)F)c3)o2)C(=O)c2cccc3ccccc23)c2cc(OCCCO)ccc2N1C(=O)c1ccc2ccccc2c1` (stereo not given in full), the composite z-score was 0.17. Under `COc1ccc(NC(=O)O[C@H]2[C@H](OC(=O)Nc3ccc4c(c3)OCO4)[C@H](OC(=O)Nc3ccc4c(c3)OCO4)[C@@H](OC)O[C@@H]2CO)cc1` stands -0.958; under `[N-]=[N+]=NCc1ccccc1C[C@]1(C(=O)N2CCOCC2)N=C(c2ccc(OCCCO)cc2)O[C@H]1c1ccccc1CN=[N+]=[N-]`, 1.28; under `CCCCC(=C=CC[C@@H](O)c1cccc(OCCO)c1)CCO`, 0.181. For the molecule `CC(C)C[C@@H]1NC(=O)[C@H]2C[C@@H](C(=O)NCCCCCCNC(=O)CS)[C@@H](c3ccc(O)cc3)N2C1=O`, the composite z-score was 0.858.

Regarding `C=CCC(OC(C)=O)[C@@H]1[C@@H](N(Cc2cc3ccccc3o2)C(=O)Cc2ccc(OC)cc2)c2cc(OCCCO)ccc2N1C(=O)Cc1ccc(OC)cc1` (stereo not given in full), the composite z-score was 0.158. Turning to `COc1ccc([Si](C)(C)[C@H]2[C@H](CCn3cc([C@H](O)c4ccccc4)nn3)O[C@@]3(C(=O)N(c4ccccc4)c4ccccc43)[C@@H]2C)cc1`, the composite z-score was found to be 0.82. As to `Cc1ccccc1C(O)C1C=CC2C(=O)N(c3ccccc3)C(=O)C2N1Nc1ccccc1F` (stereo not given), the composite z-score worked out at 0.789.

As to `C=CC[C@@]1(C(=O)N(C)C)N=C(c2ccc(OCCCO)cc2)O[C@@H]1c1ccccc1`, the composite z-score worked out at 0.621.

Take `CCCCC(O)C1C=CC2C(=O)N(C)C(=O)C2N1Nc1ccccc1` (stereo not given): the composite z-score turned out to be 0.032. Under `COC(=O)C1=CC(CCCO)=CC(c2ccc(CN3CCCC3)cc2)N(Cc2sc3ccccc3c2Cl)C=C1C(=O)OC` (stereo not given) stands 1.22; under `C=C(/C(=C/C[C@@H](OC(C)=O)c1ccccc1OCCO)c1cc(C(=O)OC)ccc1OC)C(C)C`, -0.692. Under `CCCC=C(CCC)[C@@H](NC(=O)c1ccccc1)c1ccc(C(=O)OC)cc1` stands -0.52. Turning to `COC(=O)[C@@]1(Cc2ccc(OC)cc2)[C@@H]2[C@@H](CC(=O)[C@H]2CC(=O)C(=O)N2CCCC2)CN1C(=O)c1ccccc1`, the composite z-score is 1.02. Under `CCCCCN1CC=CC23O[C@@H]4C=CCOC(=O)[C@@H]4[C@H]2C(=O)N(CCCCCO)[C@@H]3C1=O` (stereo not given in full) stands -0.177. The same measure for `COc1ccc(CCNC(=O)[C@@]2(Sc3ccc(C)cc3)CC(=O)N(Cc3cc(C(F)(F)F)cc(C(F)(F)F)c3)[C@@H]2c2ccc(CO)cc2)cc1`: -0.0998; for `CN1C(=O)[C@]2(CCC(=O)OC(C)(C)C)N=C(c3ccc(OCCCO)cc3)O[C@@H]2c2ccccc21`: -0.0006. Take `COC(=O)[C@@]1(Cc2ccccc2CN=[N+]=[N-])COC(c2ccc(OCCCO)cc2)=N1`: the composite z-score came to 0.0354.

Turning to `CCCC[C@H]1OB(O)C[C@H]2C1=C(C)C[C@H]1C(=O)C=CC(=O)[C@H]12`, the composite z-score was -0.741. The same measure for `O=C1O[C@H](c2ccccc2)[C@H](c2ccccc2)N2[C@H]1[C@@H](C(=O)NC[C@H](O)c1ccccc1)[C@]1(C(=O)Nc3ccc(C#CCCO)cc31)[C@H]2c1ccccc1OCCO`: -0.0628. Under `CCC[C@@H]1[C@@H](Sc2ccccc2)[C@@H](C(=O)O)[C@H](c2ccc(C)cc2)N1S(=O)(=O)c1ccc(C)cc1` stands 0.859; under `CC(C)(C)OC(=O)CC[C@]1(C(=O)N2CCOCC2)N=C(c2ccc(OCCCO)cc2)O[C@H]1c1ccccc1CN=[N+]=[N-]`, 0.15; under `COC(=O)[C@@]1(Cc2ccc(F)cc2)[C@H]2c3cc(C(=O)N(C)C)n(CCN4CCOCC4)c3C[C@H]2CN1C(=O)c1ccccc1`, -0.125. Under `O=C1OCCC/C=C\[C@H]2OC34C=CCN(Cc5ccccc5)C(=O)[C@H]3N(CCCCCO)C(=O)[C@@H]4C12` (stereo not given in full) stands -0.775; under `CCOC(=O)C[C@H]1[C@H](OC(=O)c2ccc(C(=O)c3ccccc3)cc2)[C@@H](NC(=O)c2ccc3ccccc3c2)c2cc(OCCCO)ccc2N1C(=O)c1ccc2ccccc2n1`, -0.191.

For `NC(=O)NCC#Cc1ccc2c(c1)[C@]1(C(=O)N2)[C@H](C(=O)Nc2nc3ccccc3s2)[C@H]2C(=O)O[C@H](c3ccccc3)[C@H](c3ccccc3)N2[C@@H]1c1ccc(OCCO)cc1`, the composite z-score was found to be 0.417. The same measure for `CC(C)C(=C=CC[C@@H](O)c1ccccc1OCCO)C[C@@H](O)c1cc(Cl)cc(Cl)c1O`: -0.538; for `COC(=O)[C@@H]1N=C(c2ccc(OCCCO)cc2)O[C@@H]1c1ccccc1CN=[N+]=[N-]`: -0.292; for `COc1cc2c(cc1O)C(C1CC1)N(Cc1ccc([N+](=O)[O-])o1)CC2` (stereo not given): 1.21.

Regarding `COc1ccc(NN2C(C(O)c3cc(C(F)(F)F)cc(C(F)(F)F)c3)C=CC3C(=O)N(C4CCCCC4)C(=O)C32)cc1` (stereo not given), the composite z-score stood at 0.0635. Under `C=CCC(OC(C)=O)[C@@H]1[C@@H](N(Cc2ccc(-c3ccccc3)cc2)C(=O)c2ccc(-c3ccccc3)cc2)c2cc(OCCCO)ccc2N1C(=O)c1ccc2ccccc2n1` (stereo not given in full) stands 0.531; under `O=C(NCC(F)(F)F)[C@@H]1c2ccccc2C(=O)N(CC23CC4CC(CC(C4)C2)C3)[C@H]1c1ccc(CO)cc1`, -0.715.
